hgDAF12 agonist: agonists of H. glycines DAF-12 nuclear receptor; HEK293 GAL4-hgDAF12 UAS-luciferase reporter, agonist luminescence; normalized to butyrate control; activation, % at 6.8 µM; 1.8% of 370,000 active;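 active means activation above a cutoff set at the mean of all screened compounds plus 3 SD, cut at about 10% in these data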;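 further: 0% = DMSO wells and 100% = sodium butyrate wells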
DAX1 inh-1: DAX1 (NR0B1) inhibition, primary screen; inhibition, % at 6.8 µM; 1.1% of 370,000 active; HEK293T StAR-luciferase reporter, SF-1/DAX-1 repression relief; AID 652010;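 active means inhibition above the mean over all tested compounds plus 3 SD, cut at about 3.6% in these data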;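 further: 0% = DAX-1 cells with DMSO and 100% = cells lacking DAX-1 with DMSO; higher inhibition means more luminescence from relief of DAX-1 repression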
DAX1 inh-2: inhibits human nuclear receptor DAX1; P51843; HEK293 Gal4-DAX1 luciferase reporter, luminescence; inhibition, % at 6.75 µM; 0.99% of 340,000 active; AID 504766;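 active means inhibition above the mean over all tested compounds plus 3 SD, cut at about 4.2% in these data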;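 further: 0% = DAX1-transfected cells with DMSO and 100% = empty-vector control cells with DMSO; inhibition shows as a rise in luminescence from relieved DAX1 repression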
Target sequence (P51843 207-470 limits assumed): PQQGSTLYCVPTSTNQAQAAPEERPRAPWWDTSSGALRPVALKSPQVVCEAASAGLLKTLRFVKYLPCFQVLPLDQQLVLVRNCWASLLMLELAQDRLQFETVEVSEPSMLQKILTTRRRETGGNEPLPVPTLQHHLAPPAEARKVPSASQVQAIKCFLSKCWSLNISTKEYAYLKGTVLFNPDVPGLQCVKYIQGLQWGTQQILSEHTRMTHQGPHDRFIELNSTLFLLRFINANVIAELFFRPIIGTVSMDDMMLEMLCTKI
ssDAF12 agonist: activates DAF-12 receptor from parasite S. stercoralis. HEK293 ssDAF-12/GRIP1 lit1-tk-luc reporter, luminescence; % of 3 µM dafachronic acid response. activation, % at 6.8 µM. 1% of 370,000 active. AID 652126;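 active means activation above the mean over all tested compounds plus 3 SD, cut at about 0.9% in these data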;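 further: 0% = DMSO-only wells and 100% = 3 µM delta7-dafachronic acid wells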
hcDAF12 agonist: activators of H. contortus DAF-12 nuclear receptor | HEK293 hcDAF-12 lit1-tk-luc reporter, luminescence; 0% DMSO, 100% Δ7-dafachronic acid | activation, % at 6.8 µM | 1.4% of 370,000 active | AID 652067;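 active means activation above the mean of all tested compounds plus 3 SD, cut at about 5.5% in these data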;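 further: 100% = response to 3 µM Δ7-dafachronic acid high control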
LXRb hcDAF ctr: LXR-beta agonism as hcDAF-12 counter-screen. AID 743027. shares compounds with hcDAF12 agonist. HEK293 Gal4-LXR tk-luc reporter, luminescence, 24 h; normalized: DMSO 0%, positive control 100%. 3,400 tested, under 10 active. activation, % at 6.8 µM;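 active means mean percent activation of the reporter above a cutoff set as the average over tested compounds plus their standard deviation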
hcDAF12 ag: hcDAF-12 agonism, confirmation assay | shares compounds with hcDAF12 agonist | HEK293 hcDAF-12 lit1-tk-luc reporter, luminescence; % of Δ7-dafachronic acid response | activation, % at 6.8 µM | 61% of 3,400 active;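 active means mean activation across triplicate tests above the threshold derived from the earlier primary screen, cut at about 5.5% in these data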;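 further: 0% = DMSO only wells and 100% = 3 µM Δ7-dafachronic acid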
Numbers without * were called inactive; / = no result shown. A selection: hits, their analogues and other compounds. The true share with any hit is near 4.1%.

SMILES	hgDAF12 agonist	DAX1 inh-1	DAX1 inh-2	ssDAF12 agonist	hcDAF12 agonist	LXRb hcDAF ctr	hcDAF12 ag
Nn1c(SCC(=O)Nc2ccccc2-c2ccccc2)nnc1-c1cc(-c2ccccc2)n[nH]1	1	-1	/	-1	0	/	/
CCOc1ccc(-c2cc(C(=O)NCc3ccc(F)cc3)[nH]n2)c(C)c1	3	0	/	-1	-2	/	/
CC(C)(C)c1ccc(C(=O)NC(=S)NNC(=O)c2cccs2)cc1	9	3	0	1	21*	0	1
COc1ccccc1N/C=C/c1onc(C)c1[N+](=O)[O-]	9	3	-2	0	4	/	/
COc1cccc(-c2cc(C(=O)Nc3ccccc3)c3ccccc3n2)c1	-2	0	/	-1	2	/	/
COC(=O)[C@]12C[C@H](CC(=O)NCc3cccc(C(F)(F)F)c3)C(=O)N(CCc3ccc(OC)c(OC)c3)C1=C[C@H](C1CCCC1)O[C@@H]2C	-1	-2	/	-1	-2	/	/
O=C(/C=C/c1c(F)cccc1Cl)Nc1cccnc1	11*	1	3	1	7.1*	1	6.8*
NC(=O)c1c(NC(=O)c2ccccc2)sc2c1CCC2	15*	1	4.5*	2.1*	16*	2	19*
O=C(Nc1ccccc1)Nc1nccs1	3	0	0	-1	1	/	/
CCCNC(=O)Cn1c2ccccc2c2nc(=O)cc(C)n21	0	1	0	1	5	/	/
CCc1cccc(NC(=S)Nc2cccc3ccccc23)c1	2	-1	1	0	7.4*	0	5.9*
O=C1CC(N2CCCN(Cc3ccccc3)CC2)=NC(=O)N1c1ccc(Br)cc1	0	0	/	-2	-1	/	/
COc1cc(/C=N/Nc2ccccn2)ccc1O	12*	2	4.3*	0	7.3*	1	7.6*
COc1ccc(CCNc2nc3ccccc3n3nnnc23)cc1OC	7	-1	4	0	7.7*	0	2
COc1ccc(NC(=O)n2ncc3c(C)cccc32)cc1OC	5	1	0	0	-1	/	/
O=C(COC(=O)CC1CCCC1)Nc1cc2c(cc1Cl)C(=O)c1ccccc1C2=O	7	3	2	0	9.1*	1	6.1*
CCCc1nc2c3ccccc3ccn2c1Cc1cccc(Cl)c1	12*	2	/	1	6.7*	1	7.1*
CC(C)C(C(=O)Nc1ccccc1F)N1C(=O)c2ccccc2C1=O (centres undefined)	5	0	1	2.1*	8.0*	0	5
C#CCNC(=O)C[C@@H]1C(=O)N2CCCC3=C2[C@@]1(C(=O)OCC)CCC3	-1	-1	/	-1	0	/	/
C[C@H]1[C@@H](NC(=O)c2ccc(C(F)(F)F)cc2)CC[C@@]23CCCN2C(=O)CCC[C@@H]13	-1	/	/	-1	-2	/	/
CCOC(=O)c1sc(NC(=O)c2cccs2)nc1C	6	1	2	1.9*	11*	1	6.3*
Cc1cnc(C(=O)OCC(=O)Nc2cc(Cl)ccc2C#N)cn1	3	-1	1	0	6.6*	0	4
Cc1cccc2nc(-c3ccccc3)c(-c3ccc(CN4CCC(n5cc(-c6ccccc6)[nH]c5=O)CC4)cc3)nc12	-4	-1	/	-1	-2	/	/
CC(C)c1ccccc1NC(=O)COC(=O)Cc1c[nH]c2ccccc12	3	1	0	1.3*	7.9*	0	4
Clc1ccc(-c2ccnc3nc(N4CCOCC4)nn23)c(Cl)c1	2	0	2	-2	-1	/	/
Clc1ccc([C@H]2OC[C@@]3(CNCCN4CCOCC4)CS[C@H](c4ccc(Cl)cc4)N23)cc1	0	0	/	-1	0	/	/
C/C(=N\NC(=O)c1cc(C)oc1C)c1ccc2ccccc2c1	11*	0	4.4*	-2	7.2*	0	-1
COc1cc(/C=C/c2nc3ccccc3c(=O)[nH]2)ccc1OC(F)F	6	1	4	-1	2	/	/
